Assay results: PubChem BioAssay AID2685 (National Center for Advancing Translational Sciences (NCATS), 2010)
The whole screen tested about 320,000 compounds, of which about 2,100 (0.66%) were called active. Roughly 53% stayed inconclusive and do not appear here. Calls follow the shape of the dose curve; as a rule, active = well fitted inhibition curve with a large enough effect in the signal ratio, with a control signal flat (not every such curve was filed as active); inconclusive = small, poorly fitted or top-dose-only effect, or effect the other way, or a change in a side signal; inactive = flat fitted curve, though single readings scatter; the % refers to the signal ratio. This excerpt belongs to a sample that is enriched for actives.

assay: qHTS Assay for Lipid Storage Modulators in Drosophila S3 Cells; conditions: BODIPY lipid droplet fluorescence, 18-24 h, cells fed with added oleic acid; cell number change: measured here: cell count max response; series mostly up to 46.1 µM; lipid storage change, negative = inhibition: at the top concentration;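 as to cell number change: cells counted by Cell Tracker Red CMTPX staining in the red channel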; as to lipid storage change, negative = inhibition: % is scaled to controls: 0 for no effect and ±100 for the full control effect
Summary of the method: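 Laser-scanning cytometry quantifies lipid droplet accumulation (500–530 nm total intensity; droplet/cell object ratio) in oleic acid-fed (400 uM added) Drosophila S3 cells treated with a concentration series. 20 uM Triacsin C defined 100% inhibition.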
Potency is read from the fitted curve at half-maximal effect.

| SMILES | lipid storage change, negative = inhibition | cell number change | Potency | outcome |
| --- | --- | --- | --- | --- |
| CCC(C)c1ccccc1OCC(=O)NN1C(=O)c2ccccc2C1=O (configuration not stated) |  | -0.73% |  | inactive |
| CCN1C(=O)[C@H]2[C@@H](c3ccc(C)cc3)N3C(=O)N(c4ccccc4)C(=O)[C@@]3(CC)[C@H]2C1=O |  | 16.2% |  | inactive |
| Cc1cc(C)cc(NC(=O)CN2CCN(c3ccccn3)CC2)c1 |  | -2.33% | 16.4 µM (active) |  |
| N#Cc1c(Cl)nc(SCc2ccccc2)nc1-c1ccccc1 |  | -2.68% |  | inactive |
| CCOc1ccccc1CN1CCNC(=O)C1CC(=O)NCCCn1cccn1 (configuration not stated) |  | -11.6% |  | inactive |
| CC1=CN2C(=N)/C(=C/c3ccc([N+](=O)[O-])o3)C(=O)N=C2S1 |  | -16.4% | 14.6 µM (active) |  |
| Cc1ccc(-c2nc(C)sc2CC(=O)Nc2cccc(C)c2C)cc1 | 0.0243% (inactive) | 6.08% |  |  |
| CN(C)CCCNCCCNC(=O)c1ccncc1 | -3.34% (inactive) | 10.5% |  |  |
| C=CCN(C(=O)c1ccccc1)C1CCS(=O)(=O)C1 (configuration not stated) | 8.73% (inactive) | 22.7% |  |  |
| COC(=O)[C@H](CCSC)NC(=O)Nc1cc(C)ccc1C |  |  |  | inactive |
| COc1ccc(C)cc1NC(=O)C1CCCN(S(=O)(=O)c2cccc3nonc23)C1 (configuration not stated) | 18.1% (inactive) |  |  |  |
| Cc1ccc(C(=O)OCC(=O)NCCC2=CCCCC2)cc1N | 1.1% (inactive) |  |  |  |
| C=CCOc1ccccc1CN(CCc1ccccc1)C(=O)c1cccc(S(C)(=O)=O)c1 |  | 1.8% | 4.11 µM (active) |  |
| CC(=O)Nc1ccc(NC2=CC(=O)c3ccccc3C2=O)cc1 | 6.65% (inactive) | 4.49% |  |  |
| COc1ccc(-c2cc(C(=O)NC3CCCC3)no2)cc1 |  | 6.09% |  | inactive |
| CCCN(CCC(=O)Nc1ccccc1F)CC1CC1 |  | 22.5% |  | inactive |
| N#Cc1ccc(OCC(=O)Nc2nc(-c3cccnc3)cs2)cc1 | 12.5% (inactive) | -1.13% |  |  |
| Cc1nn(-c2ccccc2)c(Cl)c1/C=N/NC(=O)CNc1n[nH]c(=O)[nH]c1=O | -0.0956% (inactive) | 11.6% |  |  |
| Cc1occc1C(=O)N1CCN(c2ccc(Cl)c(Cl)c2)CC1 |  |  |  | inactive |
| Cc1ccc(-n2cc(S(=O)(=O)c3ccc(C)cc3)[nH]c2=O)cc1 | 6.81% (inactive) | 12.8% |  |  |
| Cc1c(C(=O)NCCCN2CCOCC2)oc2ccc(S(=O)(=O)N3CCOCC3)cc12 | 10% (inactive) | 20.6% |  |  |
| O=C(c1ccccc1)N1CCn2c1nc1ccccc12 | -6.04% (inactive) | 7.4% |  |  |
| CCC(C)C1NC(=S)N(C2CCCCC2)C1=O (configuration not stated) | 3.53% (inactive) | -20.3% |  |  |

| SMILES | lipid storage change, negative = inhibition | cell number change | Potency | outcome |
| --- | --- | --- | --- | --- |
| O=C(COC(=O)C1COc2ccccc2O1)Nc1cccc(Cl)c1 (configuration not stated) | 3.3% (inactive) | -13.4% |  |  |
| Cc1ccc(S(=O)(=O)NNC(=O)C2CCN(S(=O)(=O)c3ccc(C)cc3)CC2)cc1 | -9.5% (inactive) | 1.57% |  |  |
| O=C(c1ccc(F)cc1)C1CCN(C(=O)NCc2ccccc2)CC1 | 12.7% (inactive) | 2.65% |  |  |
| O=C(COC(=O)/C=C/c1cccc(F)c1)Nc1ncccn1 | -1.2% (inactive) | -0.367% |  |  |
| Cc1ccc(C2NC(c3ccc(C)cc3)C([N+](=O)[O-])C(C)(C)C2[N+](=O)[O-])cc1 (configuration not stated) |  | -8.86% |  | inactive |
| CC(C(=O)NCc1ccc2c(c1)OCO2)N(c1ccccc1)S(C)(=O)=O (configuration not stated) | 6.83% (inactive) | 7.31% |  |  |
| Fc1ccc(C2c3[nH]c4ccccc4c3CCN2Cc2cccn2-c2ncccn2)cc1 (configuration not stated) | -15.7% (inactive) | 1.18% |  |  |
| C=CCOc1cccc(C(=O)N2CCCC(CNS(=O)(=O)c3cccs3)C2)c1 (configuration not stated) |  | 11.7% |  | inactive |
| COc1ccccc1CCC(=O)N1CCC(n2nccc2NC(=O)CC(C)C)CC1 | -24.1% (inactive) | -2.79% |  |  |
| Cc1ccc(S(=O)(=O)N2CCN(C(=O)CSc3ncn[nH]3)CC2)cc1 |  | 5.31% | 16.4 µM (active) |  |
| O=C(NCCC1CCCCN1S(=O)(=O)c1ccc(F)cc1)C(=O)NC1CC1 (configuration not stated) | 12.8% (inactive) |  |  |  |
| CS(=O)(=O)N(Cc1ccccc1)c1ccc(C(=O)N2CCc3ccccc3C2)cc1 | -15.5% (inactive) | 13.2% |  |  |
| Cc1ccc(CNC(=O)C2CCCN(S(=O)(=O)c3cnc[nH]3)C2)cc1 (configuration not stated) | -2.15% (inactive) | -11.5% |  |  |
| COc1ccc(OC)c(NC(=O)NCCCCc2ccccc2)c1 |  | -13.4% | 2.91 µM (active) |  |
| CSc1ccc(-c2nc(CSCC(=O)NCCCN3CCCC3=O)c(C)o2)cc1 |  |  | 1.84 µM (active) |  |
| COc1ccc(S(=O)(=O)N(C)c2ccc(C(N)=O)cc2)cc1 |  |  | 18.4 µM (active) |  |
| Cc1cc(C)n(-c2nnc(C)n2/N=C/c2ccc(O)cc2)n1 | 11.6% (inactive) | -6.41% |  |  |
| CC(=O)N(C)c1ccc(NC(=O)c2ccco2)cc1 |  | -3.91% |  | inactive |
| CC(C(=O)NCCc1ccc(Cl)cc1)n1c(=O)c2cccn2c2cccnc21 (configuration not stated) |  | -6.73% | 0.517 µM (active) |  |
| COc1ccc(Nc2ncc(C#N)c(N)n2)c(OC)c1 |  | 3.36% |  | inactive |
| Cc1ccc(/C=C2/SC(=S)N(C3CCCCC3)C2=O)o1 |  | 14.1% |  | inactive |
| O=C(O)COc1c(-c2ccc(Cl)cc2)oc2ccccc2c1=O | -2.1% (inactive) | 7.07% |  |  |
| O=C(CCN1C(=O)/C(=C/c2ccco2)SC1=S)Nc1ccc(C(=O)O)c(O)c1 | -2.83% (inactive) | -0.876% |  |  |

| SMILES | lipid storage change, negative = inhibition | cell number change | Potency | outcome |
| --- | --- | --- | --- | --- |
| CCCCC(CCC(=O)O)(C(=O)OCC)c1csc(Nc2ccccc2)n1 (configuration not stated) | 9.89% (inactive) | 0.537% |  |  |
| COc1ccc(S(=O)(=O)N2CCC(C(=O)N[C@H](C(=O)N3CCCC3)C(C)C)CC2)cc1 |  |  |  | inactive |
| COc1ccc(NC(C)=O)cc1S(=O)(=O)NC(Cc1ccccc1)C(=O)O (configuration not stated) | 17.4% (inactive) | -4.53% |  |  |
| COc1ccc(N2C(=O)CN(Cc3ccc(OC)c(OC)c3)C2=S)cc1 | -2.11% (inactive) | 10.4% |  |  |
| Cn1c(=O)n(C)c2cc(CN3C(=O)OC(C)(C)C3(C)O)ccc21 (configuration not stated) |  |  |  | inactive |
| CC(=O)Nc1cccc(Oc2ccc3c(c2)C(=O)NC3=O)c1 | -10.3% (inactive) | -4.38% |  |  |
| CCOCCCNC(=O)c1c(-c2ccccc2)noc1C |  | -15.4% | 20.6 µM (active) |  |
| COc1ccccc1N1CCN(C(=O)c2cc(C)oc2C)CC1 | -0.501% (inactive) | 9.51% |  |  |
| COc1ccc(-c2cc(=O)c(C(=O)c3ccc(C)cc3)n[nH]2)cc1 | 2.45% (inactive) | 14% |  |  |
| CCOC(=O)c1sc2nc3n(c(=O)c2c1C)CCC3 | 18.2% (inactive) | 7.44% |  |  |
| CCOC(=O)N1CCN(C(=O)CSc2ccccc2)CC1 |  |  |  | inactive |
| Cc1ccccc1-n1c(SCC(=O)N2CCOCC2)nc(O)c(Cc2ccccc2)c1=O |  | 15.6% |  | inactive |
| C/C(=N\O)C1CC(CC(=O)O)C1(C)C (configuration not stated) |  | 4.13% | 2.06 µM (active) |  |
| Cc1nc(-c2ccc(S(=O)(=O)N3CCOCC3)cc2)cs1 |  |  |  | inactive |
| O=C(COC(=O)COc1ccccc1)NC1CCCC1 | 10.1% (inactive) | -5.97% |  |  |
| COC(=O)C1=CN(c2cccc(C)c2)C=C(C(=O)OC)C1c1cc(OC)c(O)c([N+](=O)[O-])c1 |  | -3.94% | 25.9 µM (active) |  |
| COc1ccc(N2CCN(CC(O)COc3cc(C)ccc3C)CC2)cc1 (configuration not stated) |  | -17% |  | inactive |
| Cc1ccc(NC(=O)Cn2c(O)c(N=NC(N)=O)c3ccccc32)cc1 |  | -8.5% |  | inactive |
| CCC(=O)N(c1ccc(C(=O)O)cc1)c1nc(-c2ccc(OC)cc2)c(C)s1 | 1.19% (inactive) | -9.44% |  |  |
| CC(c1ccccc1)n1c(CCCO)nc2ccccc21 (configuration not stated) |  | -13.2% |  | inactive |
| Cc1onc(-c2ccncc2)c1C(=O)O |  | -5.32% | 20.6 µM (active) |  |
| COc1ccc2nc(SCC(=O)NC3CCCCC3)[nH]c2c1 |  | 19.4% |  | inactive |
| c1ccc(N2CCN(CCc3nnc4n3CCCCC4)CC2)cc1 | -2.85% (inactive) | 1.29% |  |  |

| SMILES | lipid storage change, negative = inhibition | cell number change | Potency | outcome |
| --- | --- | --- | --- | --- |
| CC(C)NC(=O)c1cc2c(C(F)(F)F)nn(C)c2s1 |  | -21.4% |  | inactive |
| O=C(Nc1ccc(F)cc1)C1CCCN(S(=O)(=O)c2ccc3[nH]c(=O)ccc3c2)C1 (configuration not stated) |  | 23.9% |  | inactive |
| COc1ccc(CC(=O)Nc2c3c(nn2C(C)(C)C)CS(=O)(=O)C3)cc1OC | -9.19% (inactive) | 17% |  |  |
| Cc1ccccc1Cn1c(C)nc2ccccc21 |  | -15.1% | 10.3 µM (active) |  |
| CCn1c(=O)c2cc(C(=O)NCC(OC)OC)sc2c2ccccc21 | -0.615% (inactive) | 25.4% |  |  |
| O=C(CCc1nnc(C2(c3ccc(Cl)cc3)CCC2)o1)NC1CC1 |  | 6.23% |  | inactive |
| CC1(C(=O)NC2CCCCCCC2)CCC(=O)N1Cc1ccco1 (configuration not stated) | -0.266% (inactive) | 2.23% |  |  |
| COc1cc(F)c(C2=CC(=O)C[C@H](c3ccc(F)cc3)C2)cc1F |  | -1.88% | 0.731 µM (active) |  |
| CC1CCN(c2ccc(NC(=O)c3ccc([N+](=O)[O-])o3)cc2)CC1 |  | 0.613% | 16.4 µM (active) |  |
| O=C(NNC(=S)NC1CC2C=CC1C2)c1cccnc1 (configuration not stated) | 2.66% (inactive) | 2.14% |  |  |
| Cc1ccc2c(COC(=O)c3ccccc3Cl)cc(=O)oc2c1 |  | 0.403% | 1.64 µM (active) |  |
| O=C1c2cccc([N+](=O)[O-])c2C(=O)N1c1cccnc1 |  |  |  | inactive |
| Cc1ccc(OCC(=O)NNC(=O)c2cccnc2)cc1C | -5.08% (inactive) | 0.125% |  |  |
| CC(=O)C1=C(O)C(=O)N(Cc2ccccc2)C1c1ccc(F)cc1 (configuration not stated) | 11.4% (inactive) | -7.48% |  |  |
| COc1ccc(-c2nc(CS(=O)(=O)CC(=O)NCc3cccc(OC)c3OC)c(C)o2)cc1 | 1.65% (inactive) | 10.4% |  |  |
| CC(C)C(NC(=O)C12CC3CC(CC(C3)C1)C2)C(=O)N/N=C/C1=C(N2CCOCC2)C(=C\c2cccc([N+](=O)[O-])c2)/CC1 (configuration not stated) | 13% (inactive) | 9.26% |  |  |
| COc1ccc(CCNc2ncnc3c2c(C)c(C)n3CCO)cc1OC | -24.1% (inactive) | -9.63% |  |  |
| COc1ccc([C@H]2CC(=O)C=C(c3ccc(OC)c(F)c3)C2)cc1 |  | 1.81% | 0.731 µM (active) |  |
| COc1cccc(CN2CC(C(=O)NCCCn3cccn3)CCC2=O)c1 (configuration not stated) | -17.1% (inactive) | 0.348% |  |  |
| CCn1cnc2c(Nc3cc(F)cc(F)c3)nc(C#N)nc21 |  | -24.3% | 0.651 µM (active) |  |
| O=C(N/N=C/c1ccc2ccccc2c1)c1ccc(COc2ccc3c(c2)CCC3)o1 | -2.67% (inactive) | -8.3% |  |  |
| CC1=CC(C)C2C(=O)N(O)C(=O)C2C1 (configuration not stated) |  | -17.9% | 20.6 µM (active) |  |
| Cc1cccc(N2C(=O)c3ccc(C(=O)Nc4c[nH]c(=O)[nH]c4=O)cc3C2=O)c1 | 2.68% (inactive) | -0.423% |  |  |
